# Inconclusive results are not listed. A number with no mark means an inactive call. Calls of active or inactive are those of the source. Calls come from the whole dose curve; as a rule, active = well fitted cell-killing curve with a large enough effect; inconclusive = small, poorly fitted or top-dose-only effect, or effect the other way; inactive = no such curve, though single readings can be large or run the other way.
# Assay: Viability qHTS for spleen associated tyrosine kinase inhibitor (SYKi) drug resistant MV4-11 cells (AID 1963824); note: nearly all actives have a fitted effect of over 35% in size
# Details: SYKi-resistant MV4-11 viability, CellTiter-Glo, 72 h; series mostly up to 45 µM
# Procedure, shortened: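 CellTiter-Glo luminescence, read 10 min after reagent addition, reports viability after a 72 hr compound exposure. Cells are an MV4-11 line made resistant to SYK inhibition, seeded at 500 per well onto compound-containing plates.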
# Potency is the fitted concentration of half-maximal effect.
SMILES,Potency,"viability, % of control"
CC(=O)OC1CC(O)C2(C)C(CC(OC(C)=O)C3(C)C2CCC2(C)C(c4ccoc4)C(=O)C4OC423)C1(C)C (centres undefined),6.32 µM (active),–
C=C1[C@@H](C)C2[C@H](Cc3ccccc3)NC(=O)[C@@]23C(/C=C/C[C@H](C)C[C@@](C)(O)/C=C/[C@@H]3OC(C)=O)[C@@H]1O (some centres undefined),0.92 µM (active),–
CC(=O)OC[C@]12C[C@H](OC(=O)CC(C)C)C(C)=C[C@H]1O[C@@H]1[C@H](O)[C@@H](O)[C@@]2(C)[C@]12CO2,0.0089 µM (active),–
CC1=C2C(=O)C3[C@@H](CC=C4C[C@@H](O)CC[C@@]43C)[C@@H]2CC[C@]12O[C@@H]1C[C@H](C)CN[C@H]1[C@H]2C (some centres undefined),inactive,–
C/C=C1/CN2CC[C@]34C(=Nc5ccc(OC)cc53)C2C[C@@H]1C4(CO)C(=O)OC (some centres undefined),inactive,–
CC[C@@H]1/C=C/C=C/C[C@H](C)C(O)[C@](C)(O)C(=O)[C@H](C)C(O)[C@H](C)C(=O)[C@H](C)[C@@H](O)[C@H](C)/C=C/C(=O)O[C@H]2[C@@H](C)[C@@H](CC1)O[C@]1(O[C@H](C[C@H](C)O)[C@H](C)CC1=O)[C@@H]2C (some centres undefined),0.0123 µM (active),–
Cc1ccc(-n2nccn2)c(C(=O)N2CCN(c3nc4cc(Cl)ccc4o3)CCC2C)c1 (centres undefined),9.2 µM (active),–
CC1=CC2(O)/C=C/C(C)(O)C(O)C(O)/C=C/C(=O)OC23C(=O)NC(CC(C)C)C3C1C (centres undefined),inactive,–
COC1CC(OC2CCC3(C=O)C(CCC4C3CCC3(C)C(C5=CC(=O)OC5)CCC43O)C2)OC(C)C1OC1OC(CO)C(O)C(O)C1O (centres undefined),0.0544 µM (active),–
COC(=O)C12C(=O)C(C)(O)C(=O)C1(C)C(C)=CC1C34CCC(OC3=O)C(C)(CO)C4CCC12C (centres undefined),inactive,–
C/C=C(\C)C(=O)OC1C2C3(C)CCC(OC4CC(OC)C(OC5OC(C)C(O)C(OC)C5O)C(C)O4)CC3CCC23OC32CCC(C(C)=O)C2(C)C1OC(=O)/C(C)=C/C (centres undefined),3.9 µM (active),–
Nc1ccc(Sc2ccc(N)cc2)cc1,43.3 µM (active),–
COC1CC(=O)C23C(=O)NC(CC(C)C)C2C(C)=C(C)C(OO)C3/C=C(\C)CCC(O)C1O (centres undefined),7.96 µM (active),–
CC(=O)OC[C@]12C[C@H](O)C(C)=C[C@H]1O[C@@H]1[C@H](O)[C@@H](O)[C@@]2(C)[C@]12CO2,0.805 µM (active),–
C[C@H]1O[C@@H](O[C@H]2CC[C@]3(CO)C4CC[C@]5(C)[C@@H](C6=CC(=O)OC6)CC[C@]5(O)[C@@H]4CC[C@H]3C2)[C@H](O)[C@H](O)[C@@H]1O[C@@H]1O[C@H](CO)[C@@H](O)[C@H](O)[C@H]1O (some centres undefined),0.544 µM (active),–
CN(C(=O)CN1C(=O)COc2cc(Cl)c(Cl)cc21)[C@@H](CN1CCCC1)c1ccc(-c2cccc(C(N)=O)c2)cc1,8.2 µM (active),–
OC1(c2ccc(Cl)cc2)c2ccccc2C2=NCCN21 (centres undefined),16.4 µM (active),–
CN(C(=O)C(c1ccccc1)c1ccccc1)[C@H](CN1CC[C@H](O)C1)c1ccccc1,20.6 µM (active),–
C[C@H]1O[C@@H](n2cnc3c(N)ncnc32)C[C@@H]1O,inactive,–
CCOC(=O)C1(CCc2ccccc2)CCN(Cc2ccc(NC(C)=O)cc2)CC1,23.1 µM (active),–

SMILES,Potency,"viability, % of control"
O=C1NC(=O)c2c1c1c3ccccc3n3c1c1c2c2ccccc2n1C1CCC3O1,0.0164 µM (active),–
CC1=CC(=O)[C@@H](O)[C@]2(C)C3[C@@H](O)[C@@H]4OC(=O)[C@@H]([C@H]4C)[C@]3(C)C(=O)[C@H](O)[C@@H]12 (some centres undefined),12.8 µM (active),–
CC(=O)OC12C(O)C(C)C3(O)C4C=C(C)C(=O)C4CC(CO)=CC3C1C2(C)C (centres undefined),inactive,–
COC(=O)CC1CC2(C(=O)c3c(O)cccc3C2(O)C(=O)OC)C(C)O1 (centres undefined),16.1 µM (active),–
COc1cc(C(=O)O[C@H]2[C@@H]3C=CO[C@@H](O[C@@H]4O[C@H](CO)[C@@H](O)[C@H](O)[C@H]4O)[C@@H]3[C@@]3(CO)O[C@@H]23)ccc1O,inactive,–
CCCCN1[C@@H]2CC[C@H]1CC(OC(c1ccc(F)cc1)c1ccc(F)cc1)C2 (some centres undefined),8.2 µM (active),–
CNc1ccc2oc(C[C@H]3O[C@@]4(CC[C@H]3C)O[C@H](C(C)C(=O)c3ccc[nH]3)[C@H](C)C[C@H]4C)nc2c1C(=O)O (some centres undefined),4.61 µM (active),–
C=C(CO)[C@@]12O[C@@H]1[C@@]1(C)C(=CC2=O)CC[C@@H](O)[C@@H]1C,5.17 µM (active),–
C[C@]12CC[C@@H](O[C@@H]3O[C@H](CO)[C@@H](O)[C@H](O)[C@H]3O)C[C@@]1(O)CCC1C2CC[C@]2(C)[C@@H](C3=CC(=O)OC3)CC[C@]12O (some centres undefined),0.0632 µM (active),–
CC[C@H](C)[C@@H]([C@@H](CC(=O)N1CCC[C@H]1[C@H](OC)[C@@H](C)C(=O)N[C@@H](Cc1ccccc1)c1nccs1)OC)N(C)C(=O)[C@@H](NC(=O)C(C)(C)N)C(C)C,inactive,–
CO[C@H]1[C@H](O)[C@H](O[C@H]2CC[C@]3(C=O)C4CC[C@]5(C)[C@H](C6=CC(=O)OC6)CC[C@]5(O)C4CC[C@@H]3C2)O[C@@H](C)[C@@H]1O (some centres undefined),0.02 µM (active),–
COc1ccc(CC2C(=O)NC(C)C(=O)N(C)C3Cc4ccc(cc4)Oc4cc(ccc4OC4OC(CO)C(O)C(O)C4O)CC(C(=O)NC(C)C(=O)NC(CCC(=O)O)C(=O)N2C)N(C)C3=O)cc1 (centres undefined),0.618 µM (active),–
CN1CCc2cc3c(cc2[C@H]1[C@@H]1OC(=O)c2c1ccc1c2OCO1)OCO3,6.51 µM (active),–
C=CC(C)(C)c1[nH]c2cccc3c2c1C[C@@H]1[C@@H]3[C@@H](OC(C)=O)[C@H](C)CN1C,1.01 µM (active),–
CC1=C[C@H]2O[C@@H]3C[C@H]4OC(=O)/C=C/C=C/C(=O)OCC/C(C)=C/C(=O)OC[C@@]2(CC1)[C@]4(C)[C@]31CO1,0.0056 µM (active),–
CCN1CC2(COC)C3[C@@H](OC)C4C1C3(C1C[C@]3(O)[C@H](OC(=O)c5ccccc5)C1[C@]4(OC(C)=O)[C@@H](O)[C@@H]3OC)[C@H](OC)C[C@H]2O (some centres undefined),inactive,–
C/C=C(\C)C(=O)O[C@H]1[C@H](OC(C)=O)[C@]2(CO)[C@H](O)[C@H](O)[C@]3(C)C(=CCC4[C@@]5(C)CC[C@H](O[C@@H]6O[C@H](C(=O)O)[C@@H](O)[C@H](O[C@@H]7OC[C@H](O)[C@H](O[C@@H]8OC[C@H](O)[C@H](O)[C@H]8O)[C@H]7O)[C@H]6O[C@@H]6O[C@H](CO)[C@@H](O)[C@H](O)[C@H]6O)C(C)(C)C5CC[C@]43C)[C@@H]2CC1(C)C (some centres undefined),–,68.2% [at 9.25 µM]
COCC1OC(=O)c2coc3c2C1(C)C1=C(C3=O)C2CCC(=O)C2(C)CC1OC(C)=O (centres undefined),2.06 µM (active),–
C=C1[C@@H](O)[C@]2(O)OC[C@]34C2[C@]2(C)C(C[C@H]3OC(=O)[C@H](O)[C@@]14O)C(C)=CC(=O)[C@H]2O (some centres undefined),3.17 µM (active),–
